From PubChem BioAssay (EPA / NIEHS) come the findings set out here.

Test [1] can be described thus: IUF_NPC2c_oligodendrocyte_migration_120hr: Leibniz Research Institute for Environmental Medicine (IUF) 120-hour Neural Progenitor Cell Migration Assay for Oligodendrocyte Migration (NPC2c) (AID 2284297).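 Also: O4-positive oligodendrocyte migration distance divided by radial glia migration distance.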 Put shortly: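 hNPC spheres (GW 16-19 cortex), PDL/laminin, DMEM/F12 3:1 + 1% N2, 37C. Dosing day 0–5, half feed day 3, DMSO ≤0.1%. Fixed 120 h; O4 ICC + Hoechst, HCI. Readout: mean oligodendrocyte distance from sphere edge / radial glia distance.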

Test [2] can be described thus: IUF_NPC2a_radial_glia_migration_120hr: Leibniz Research Institute for Environmental Medicine (IUF) 120-hour Neural Progenitor Cell Migration Assay for Radial Glia Migration (NPC2a) (AID 2284298). Put shortly: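 Hoechst-stained nuclei imaged at 120 h; algorithm maps sphere core by densest nuclei, sets migration edge at density threshold, gives radial glia migration distance (um) per well vs DMSO. hNPC spheres (0.3 mm), PDL/laminin, DMEM/F12 3:1 + 1% N2.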

Test [3] is described as follows: IUF_NPC2a_radial_glia_migration_72hr: Leibniz Research Institute for Environmental Medicine (IUF) 72-hour Neural Progenitor Cell Migration Assay for Radial Glia Migration (NPC2a) (AID 2284299). Put shortly: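 Primary hNPC spheres, fetal brain GW 16-19, on PDL/laminin; DMEM/F12 3:1 + 1% N2. Compound dosed day 0, 7 conc. + SC, half-medium refresh day 3. 72 h brightfield, migration distance core-to-front (um), 4 directions averaged.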

The nature of test [4]: IUF_NPC2b_neuronal_migration_120hr: Leibniz Research Institute for Environmental Medicine (IUF) 120-hour Neural Progenitor Cell Migration Assay for Neuron Migration (NPC2b) (AID 2284300). The procedure, abridged:
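hNPC spheres, PDL/laminin, DMEM:F12 3:1 + 1% N2, 37C/5% CO2; 7 concentrations + solvent control (DMSO ≤0.1%), 5 d exposure, half-feed day 3. Fix 120 h, TUBB3 ICC, HCI: mean neuron migration distance ÷ glia distance.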

A short description of test [5]: IUF_NPC3_neuronal_differentiation_120hr: Leibniz Research Institute for Environmental Medicine (IUF) 120-hour Neuronal Differentiation Assay (NPC3) (AID 2284301). Put shortly: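 Single 0.3 mm neurospheres from human fetal cortex were plated in differentiation medium containing test compound. Medium was half-replaced on day 3. After 120 h cells were fixed, immunostained and imaged, and neuronal fraction was scored against DMSO control.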

The nature of test [6]: IUF_NPC4_neurite_length_120hr: Leibniz Research Institute for Environmental Medicine (IUF) 120-hour Neuronal Morphology Assay for Neurite Length (NPC4) (AID 2284302). The procedure, abridged: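 Read-out is mean neurite length in µm of TUBB3-positive neurons, skeletonized from high-content fluorescence images after 120 h. Single 0.3 mm primary human neural progenitor spheres differentiated on poly-D-lysine/laminin under continuous compound exposure; DMSO was baseline.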

Test [7] can be described thus: IUF_NPC5_oligodendrocyte_differentiation_120hr: Leibniz Research Institute for Environmental Medicine (IUF) 120-hour Oligodendrocyte Differentiation Assay (NPC5) (AID 2284304; active = hit-call score of the fitted dose curve at least 0.9, where 1 is the maximum;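 also: primary human fetal neural progenitor spheres plated to migrate and differentiate; share of O4-positive cells among Hoechst nuclei found by CNN image analysis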). The procedure, abridged: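 hNPC spheres, fetal cortex GW 16-19; PDL/laminin, DMEM:F12 3:1 + 1% N2, 37C/5% CO2; 7 concentrations + solvent control, 5 d exposure, half-change day 3. Readout: %O4+ of Hoechst+ nuclei in migration area, CNN classification; DMSO baseline.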

Test [8] in a line: IUF_NPC4_neurite_area_120hr: Leibniz Research Institute for Environmental Medicine (IUF) 120-hour Neuronal Morphology Assay for Neurite Area (NPC4) (AID 2284305; active = hit-call score of the fitted dose curve at least 0.9, where 1 is the maximum). Put shortly: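 Neurite area is read out as the mean pixel area, excluding nuclei, of skeletonized TUBB3-positive neurons imaged after 120 h. Primary human neural progenitor spheres differentiated on poly-D-lysine/laminin with compound present from day 0. Activity was referenced to DMSO controls.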

Read-out in test [9]: Thrombomodulin, THBD (gene 7056)
Kind of test: BSK_LPS_Thrombomodulin: BioMAP Diversity Plus: LPS Assay for Thrombomodulin Biomarker Activity (AID 2284296). The following applies: outcome: primary human HUVEC with PBMC unless noted. Put shortly: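 Human umbilical vein endothelial cells co-cultured with PBMC and stimulated with LPS; cell-surface thrombomodulin measured by ELISA 24 hours after compound. Gain or loss versus DMSO; cytotoxicity checked by SRB staining in parallel cultures.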

Read-out in test [10]: CD69, CD69 (gene 969)
Kind of test: BSK_LPS_CD69: BioMAP Diversity Plus: LPS Assay for CD69 Biomarker Activity (AID 2284303). The following applies: primary human HUVEC with PBMC. Put shortly: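 Human umbilical vein endothelial cells co-cultured with PBMC under LPS stimulation, chemical exposure 24 h; cell-surface CD69 measured by ELISA and fitted in the positive direction versus DMSO.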

Inconclusive results are not listed. Some structures have more than one record in an assay (separate samples or runs), and their calls can disagree. Activity calls are given as the source filed them. The calls were made as follows, unless noted: active = hit-call score of the fitted dose curve at least 0.9, where 1 is the maximum; inactive = score below 0.9.

Turning to `CCOP(=S)(OCC)Oc1nc(Cl)c(Cl)cc1Cl`, the compound was classed as inactive in test [1], in test [2], in test [3], in test [4], in [5] and in test [6]. The outcome in test [7] and in [8] was inactive.
As for `CC(=O)OC(c1ccccc1)C(Cl)(Cl)Cl` (configuration not stated), the outcome in test [9] and in test [10] was inactive.
As to `O=C(O)CCC(F)(C(F)(F)F)C(F)(F)F`, the outcome in test [9] and in test [10] was inactive.
Regarding `O=C(O)C(F)(F)C(F)(F)C(F)(F)C(F)(F)C(F)(F)C(F)(F)C(F)(F)C(F)(F)C(F)(F)C(F)(F)F`, the result in test [9] was inactive. For the same compound, in [10], the AC50 (usually the concentration giving half of the maximal activity seen) is 3330 nM (active) and the outcome was inactive.
For the compound `COP(=O)(OC)O/C(=C\Cl)c1cc(Cl)c(Cl)cc1Cl`, the AC50 in test [1] was 603 nM (active); in [2], 638 nM (active); in [3], 1030 nM (active); in [4], 785 nM (active); in test [5], 988 nM (active); in test [6], 466 nM (active). Moreover, in [8], the AC50 was 675 nM (active).
Regarding `COC(=O)Cc1ccccc1`, in [9], the AC50 is 2180 nM (active) and the outcome was “inactive [setting not given]”. Moreover, in test [10], the outcome was inactive.
Turning to `O=C(O)C(F)(F)C(F)(F)C(F)(F)C(F)(F)C(F)(F)C(F)(F)F`, the result in test [9] and in test [10] was inactive.
